Only a selection was taken, and hits are over-represented in it overall.
mHTT CaM bind – disrupts binding of mutant huntingtin to calmodulin; 190,000 tested, 3.6% active; AID 1671202; AlphaScreen His-mHTT/GST-CaM binding, luminescence; inhibition, % at 15 µM;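 also: 0% = both proteins with DMSO and 100% = one protein alone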
Target sequence (P42858 whole entry, looked up, stated change not applied): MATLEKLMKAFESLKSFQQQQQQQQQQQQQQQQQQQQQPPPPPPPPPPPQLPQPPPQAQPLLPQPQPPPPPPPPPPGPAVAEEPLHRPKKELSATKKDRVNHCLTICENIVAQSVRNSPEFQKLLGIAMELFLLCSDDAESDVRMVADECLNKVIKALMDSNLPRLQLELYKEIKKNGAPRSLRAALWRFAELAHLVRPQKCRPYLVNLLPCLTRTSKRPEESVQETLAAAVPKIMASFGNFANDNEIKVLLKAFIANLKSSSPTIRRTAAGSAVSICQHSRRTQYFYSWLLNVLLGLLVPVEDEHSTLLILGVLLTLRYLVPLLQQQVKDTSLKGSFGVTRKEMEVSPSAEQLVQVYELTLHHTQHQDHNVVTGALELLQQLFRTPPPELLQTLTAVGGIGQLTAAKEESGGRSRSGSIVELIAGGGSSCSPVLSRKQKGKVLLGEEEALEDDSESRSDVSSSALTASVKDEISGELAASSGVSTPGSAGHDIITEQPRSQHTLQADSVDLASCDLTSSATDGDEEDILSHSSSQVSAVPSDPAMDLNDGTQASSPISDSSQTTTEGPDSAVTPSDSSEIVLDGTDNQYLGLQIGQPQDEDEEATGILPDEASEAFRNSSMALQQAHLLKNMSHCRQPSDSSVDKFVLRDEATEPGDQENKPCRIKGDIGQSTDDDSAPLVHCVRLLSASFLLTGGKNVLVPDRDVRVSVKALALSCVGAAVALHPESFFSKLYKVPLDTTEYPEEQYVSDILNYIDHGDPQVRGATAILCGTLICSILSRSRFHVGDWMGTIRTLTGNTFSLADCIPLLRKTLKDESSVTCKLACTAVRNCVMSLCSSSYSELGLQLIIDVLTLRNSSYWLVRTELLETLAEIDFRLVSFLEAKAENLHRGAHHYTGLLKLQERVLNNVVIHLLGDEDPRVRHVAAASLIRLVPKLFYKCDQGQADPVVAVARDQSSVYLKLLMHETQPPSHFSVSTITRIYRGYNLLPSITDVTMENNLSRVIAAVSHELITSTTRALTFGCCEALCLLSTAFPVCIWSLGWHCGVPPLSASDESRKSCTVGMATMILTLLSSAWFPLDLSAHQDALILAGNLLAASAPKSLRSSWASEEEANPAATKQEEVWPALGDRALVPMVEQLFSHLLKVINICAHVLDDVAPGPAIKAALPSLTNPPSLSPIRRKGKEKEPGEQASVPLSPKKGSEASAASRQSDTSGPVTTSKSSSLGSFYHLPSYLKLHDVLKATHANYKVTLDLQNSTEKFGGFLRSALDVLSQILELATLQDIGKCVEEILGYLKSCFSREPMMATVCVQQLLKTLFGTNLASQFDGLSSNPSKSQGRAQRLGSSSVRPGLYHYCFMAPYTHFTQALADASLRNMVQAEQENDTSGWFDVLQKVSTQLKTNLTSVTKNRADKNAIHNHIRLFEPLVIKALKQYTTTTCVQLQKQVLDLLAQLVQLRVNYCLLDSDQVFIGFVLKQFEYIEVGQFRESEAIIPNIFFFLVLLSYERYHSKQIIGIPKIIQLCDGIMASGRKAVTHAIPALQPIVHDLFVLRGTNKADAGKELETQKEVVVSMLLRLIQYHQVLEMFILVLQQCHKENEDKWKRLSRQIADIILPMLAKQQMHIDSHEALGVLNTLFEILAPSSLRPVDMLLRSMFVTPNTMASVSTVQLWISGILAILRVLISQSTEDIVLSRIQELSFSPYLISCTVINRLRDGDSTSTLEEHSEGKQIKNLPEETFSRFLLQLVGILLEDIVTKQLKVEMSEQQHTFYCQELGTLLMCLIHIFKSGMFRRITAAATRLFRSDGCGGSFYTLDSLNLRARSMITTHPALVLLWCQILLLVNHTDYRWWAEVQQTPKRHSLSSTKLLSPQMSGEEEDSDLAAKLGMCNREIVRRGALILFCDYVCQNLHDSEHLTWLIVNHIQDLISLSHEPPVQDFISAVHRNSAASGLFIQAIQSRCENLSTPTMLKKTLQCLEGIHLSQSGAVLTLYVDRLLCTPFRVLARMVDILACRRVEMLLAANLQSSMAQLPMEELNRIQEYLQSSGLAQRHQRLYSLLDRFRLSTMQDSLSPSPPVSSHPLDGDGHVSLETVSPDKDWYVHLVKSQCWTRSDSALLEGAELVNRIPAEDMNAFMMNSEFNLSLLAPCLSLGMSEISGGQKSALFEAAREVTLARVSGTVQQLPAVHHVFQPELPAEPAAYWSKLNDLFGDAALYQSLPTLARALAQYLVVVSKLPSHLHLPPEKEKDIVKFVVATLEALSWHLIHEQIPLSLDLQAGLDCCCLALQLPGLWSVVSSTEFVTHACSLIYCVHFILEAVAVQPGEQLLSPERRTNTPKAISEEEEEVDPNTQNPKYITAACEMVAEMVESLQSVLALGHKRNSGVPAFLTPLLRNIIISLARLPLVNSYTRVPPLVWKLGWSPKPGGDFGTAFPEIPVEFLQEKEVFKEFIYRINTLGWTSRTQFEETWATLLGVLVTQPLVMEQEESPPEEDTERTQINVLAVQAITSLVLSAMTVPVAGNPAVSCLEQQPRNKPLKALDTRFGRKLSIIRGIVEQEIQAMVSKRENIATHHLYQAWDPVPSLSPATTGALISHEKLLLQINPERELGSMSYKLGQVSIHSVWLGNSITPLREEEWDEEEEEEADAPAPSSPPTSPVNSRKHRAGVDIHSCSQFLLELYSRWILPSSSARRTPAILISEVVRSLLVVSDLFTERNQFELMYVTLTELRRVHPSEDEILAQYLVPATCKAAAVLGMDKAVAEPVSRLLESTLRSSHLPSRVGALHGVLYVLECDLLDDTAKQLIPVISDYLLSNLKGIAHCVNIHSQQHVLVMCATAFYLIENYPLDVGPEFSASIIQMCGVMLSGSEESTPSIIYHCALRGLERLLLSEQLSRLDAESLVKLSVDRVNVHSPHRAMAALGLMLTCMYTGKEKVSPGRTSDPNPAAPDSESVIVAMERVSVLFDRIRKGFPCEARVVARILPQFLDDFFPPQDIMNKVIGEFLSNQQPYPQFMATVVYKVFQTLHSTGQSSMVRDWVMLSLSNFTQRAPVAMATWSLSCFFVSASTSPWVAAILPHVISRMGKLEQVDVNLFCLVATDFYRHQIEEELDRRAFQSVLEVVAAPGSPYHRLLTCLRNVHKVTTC
Pf apPOL inh – Pf-apPOL DNA polymerase inhibition. Recombinant Pf-apPOL, molecular beacon fluorescence, 1.5 h. 210,000 tested, 0.25% active. inhibition, % at 10 µM. AID 1794808
Active calls of the source: *; . = no result given; ! = a repeat was not active. Rule as the data show it: active = inhibition above about 50%; inactive = the rest.

SMILES	mHTT CaM bind	Pf apPOL inh
O=C(C1CCCN(c2nccc3sccc23)C1)N1CCN(c2ccc(F)cc2)CC1 (stereo unspecified)	95*	-17
COc1ccc2[nH]cc(CN3CCC(C(=O)NC(C)c4ccc(F)cc4)CC3)c2c1 (stereo unspecified)	68*	1
COc1ccc(N2C(=O)CSC2c2ccc3c(c2)OCO3)cc1Cl (stereo unspecified)	10	-4
O=c1[nH]c2ccc(Cl)cc2c(-c2ccccc2)c1C1=NOC(c2ccccc2)C1 (stereo unspecified)	100*	-10
O=C(NCC(c1ccco1)N1CCc2ccccc21)c1c(F)cccc1Cl (stereo unspecified)	2	-8
O=C1OC(c2ccc(Cl)c(Cl)c2)=N/C1=C\c1ccccc1F	-6	-6
COc1ccccc1C(=O)N1CCN(c2ccc(C(C)C)cc2)C(=O)C1C (stereo unspecified)	0	-4
Cc1ccc(S(=O)(=O)N2C/C(=C\c3ccccc3)c3c2cc([N+](=O)[O-])cc3[N+](=O)[O-])cc1	9	-10
O=[N+]([O-])c1ccc(Cc2ncccc2O)cc1	-5	-3
Cc1nc(-c2cn(C(C)C)c3ncccc23)sc1C(=O)N1CCOCC1	-6	0
COc1ccccc1Nc1ncc2c(n1)CCN(Cc1sccc1C)C2	5	2
CCN(C(=O)CN1C(=O)NC2(CCCCC2)C1=O)c1ccccc1	-3	-2
Cc1cc(C2(c3ccc(O)c(C)c3)C(=O)N(Cc3ccccc3)c3ccccc32)ccc1O	95*	-8
COc1ccc(OC)c(-c2cn3ccn(-c4ccc(C)c(Cl)c4)c(=O)c3n2)c1	27	-4
Oc1ccccc1C1=NNC(c2ccc(Br)cc2)C1 (stereo unspecified)	57*	-3
Cc1ccc(C(=O)Nc2nc3ccc([N+](=O)[O-])cc3s2)o1	13	-3
COCOCCn1cc(CN2CCS(=O)(=O)N(Cc3ccc(-c4ccc(F)nc4)cc3)C(C(C)C)C2=O)nn1 (stereo unspecified)	-8	-4
CSc1nnc(-c2nn(C)c3c2CN(C(=O)c2ccc(F)c(F)c2)CC3)n1C	2	-2
O=[N+]([O-])c1cccc(C=Nc2cccc(O)c2)c1O	74*	-3
COc1ccc2nc(SCC(=O)Nc3ccc(F)cc3)[nH]c2c1	8	3
CCCc1noc(-c2cccnc2N2CCCN(C(=O)c3ccccc3)CC2)n1	-2	0
Cc1cccc(NC(c2ccncc2)c2ccc3cccnc3c2O)n1 (stereo unspecified)	100*	2
COc1cc(/C=C(\C#N)c2nc3ccc(C)cc3[nH]2)ccc1OCC#N	70*	-4
COc1ccc(-c2nc3cccnc3n2C2CCN(C(=O)Nc3cccc(Cl)c3)C2)cc1 (stereo unspecified)	20	-6
Clc1ccc(-c2noc(-c3ccccc3Br)n2)cc1	-9	0
SMILES	mHTT CaM bind	Pf apPOL inh
O=C(CSc1cn(Cc2ccc(F)cc2)c2ccccc12)N1CCOCC1	33	2
CCC(Sc1nnc2c(n1)[nH]c1ccccc12)C(=O)Nc1cccc(C(C)=O)c1 (stereo unspecified)	65*!	1
CC1CCC(NC(=O)C2CCCN(S(=O)(=O)N3CCCCCC3)C2)CC1 (stereo unspecified)	-6	-7
COc1ccc(NCc2ccc([N+](=O)[O-])s2)c(OC)c1	67*	22
CCOC(=O)C(=O)NC1CCc2[nH]c3ccc(C)cc3c2C1 (stereo unspecified)	21	0
Cc1cc(NS(=O)(=O)c2cc(C(=O)O)ccc2F)n[nH]1	78*	-9
COc1ccc(C)cc1NS(=O)(=O)c1cccc2cccnc12	-3	-1
COc1ccc(-c2ccoc2)cc1[C@H]1[C@H]2C=CC[C@@H](C)[C@@H]2C(=O)N1Cc1ccccc1	86*	0
COc1ccc(CNC(=O)C2(C)CCCN(C(=O)c3c(F)cccc3F)C2)cc1 (stereo unspecified)	-1	-5
Cc1onc(-c2ccccc2Cl)c1C(=O)Nc1ccc(F)c([N+](=O)[O-])c1	23	-5
COc1cccc(-c2nc(C3CCN(S(=O)(=O)c4cccc(Cl)c4)CC3)no2)c1	-1	-3
O=C(c1ccco1)N1CCCC(c2ccnc(-c3ccccc3)n2)C1 (stereo unspecified)	61*	-2
O=[N+]([O-])c1cc([N+](=O)[O-])c2cc(-c3ccco3)[nH]c2c1	53*	.
COc1cccc2ccc(C3C(=O)c4ccccc4C3=O)nc12	2	-4
Fc1ccc(C2=CC(c3ccccc3OC(F)F)n3ncnc3N2)cc1 (stereo unspecified)	10	-6
CC(C)C1C(=O)N(Cc2cn(CCC3OCCCO3)nn2)CCS(=O)(=O)N1Cc1ccc(-c2ccc(Cl)cc2)cc1 (stereo unspecified)	44	-19
O=C(Cc1ccccc1)Nc1cc(-c2nc3ncccc3o2)ccc1Cl	0	-6
COc1ccc([C@H]2C[C@H](O)[C@@H](n3cc(COC(=O)c4ccccc4)nn3)CN2CC2CCCCC2)cc1	69*	-2
COc1ccc(NC(=O)C2CCN(c3cc(N4CCCC4)ncn3)CC2)cc1OC	17	-8
Cc1ccc(Nc2c([N+](=O)[O-])cc([N+](=O)[O-])c3cccnc23)cc1	51*	-2
COc1ccc(OC)c(CNC(=O)c2ccc3[nH]c4c(c3c2)CN(C(C)=O)CC4)c1	44	8
COc1cccc(N2CC(C(=O)Nc3c(C(N)=O)oc4ccccc34)CC2=O)c1 (stereo unspecified)	59*	-3
O=[N+]([O-])c1ccc(-c2ccc(N=Cc3ccccc3)cc2)cc1	-4	19
O=C(c1ccoc1)N1CCCC2(C1)Nc1ccccc1NC2=NC1CCCC1 (stereo unspecified)	69*	4
Cc1cc2c(cc1C)NC(c1ccc(Cl)c(F)c1)C1=C(CC(C)(C)CC1=O)N2 (stereo unspecified)	59*	6
SMILES	mHTT CaM bind	Pf apPOL inh
Cc1cc(C)n(CC2CCN(C(=O)c3ccc(Br)o3)CC2)n1	-6	-20
Cc1cccc(C2=NN(c3ccccc3)[C@@H](C(=O)N3CCOC3=O)[C@@H]2c2ccc([N+](=O)[O-])cc2)c1	54*	-4
CCOc1cccc2c1OC(c1cccc(OC)c1)N1N=C(c3ccco3)CC21 (stereo unspecified)	28	-20
CCCc1cc(=O)n2[nH]c(C)c(-c3ccccc3)c2n1	5	1
CCc1onc(C)c1C1CCCN1Cc1ccc(OC)c(OC)c1 (stereo unspecified)	-4	-1
CSC(N)=NC(=S)Nc1cccc(Cl)c1	.	8
CCCN1CCN(C(=O)C2CCc3sc(C(=O)N4CCCCCC4)cc3C2)CC1 (stereo unspecified)	10	-2
Oc1oc(-c2ccccc2F)nc1C=Nc1ccc(Br)cc1	-2	0
Cc1ccc(NC(=O)C2c3ccccc3C(=O)N(C)C2c2cccs2)cc1F (stereo unspecified)	11	-6
O=C(c1ccncc1)N1CCCN(c2cc(-c3ccc4c(c3)OCO4)[nH]n2)CC1	21	-2
COC(=O)[C@H](C(C)C)N(CCCc1cn(Cc2ccc(C)cc2)nn1)S(=O)(=O)c1ccccc1Br	93*	-1
O=C(C1CCCO1)N1CCCn2nc(-c3ccncc3)cc2C1 (stereo unspecified)	-4	-3
CCOc1ccc(NC(=O)CCC(=O)Nc2ccc(OCC)cc2)cc1	-2	-5
Cc1ccc(S(=O)(=O)N2CCCC(C)(C(=O)NCc3ccccc3)C2)cc1C (stereo unspecified)	0	-5
